# esBAF inh = Bmi1 luciferase reporter increase in mESCs, primary screen, esBAF inhibitor project, mouse ES cells, Bmi1 luciferase knock-in, single point; 24 h; 100% = twice the neutral-well signal; reporter increase, % at 12.5 µM; hit rate 2% among 350,000; AID 602393, 2012; in the data active means activation above about 40%; inconclusive means no clear call, values can overlap the other calls;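 further: 0% = median of the plate's neutral control wells and 100% = double that signal; a rise in the Bmi1 reporter signal indicates esBAF inhibition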
# MITF TRPM1 HTS = activators of MITF-driven TRPM1 promoter reporter, primary screen, cell-based, SK-MEL-5, luciferase, single point. SK-MEL-5 TRPM1-promoter luciferase, 24 h; % of positive control, neutral wells = 0. activation, % at 12.5 µM. hit rate 0.75% among 300,000. AID 588334, 2011;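 active means mean activation of at least 80% with every replicate also reaching 80%; inconclusive means mean reaches 80% but some replicate falls short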;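 further: 0% = neutral control wells and 100% = parthenolide positive control wells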
# PfHsp90 set2 = growth inhibition of PfHsp90-expressing yeast, primary screen, antimalarial PfHsp90 inhibitor project, S. cerevisiae, BacTiter-Glo luminescence, single point, set 2; BacTiter-Glo ATP, 48 h; yeast lacking PDR1 and PDR3 efflux regulators; inhibition, % at 9.4 µM; hit rate 0.32% among 310,000; AID 504621, 2011;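 active means every replicate shows inhibition above about 80%, whatever the replicate mean, limit read from the data; inconclusive means mean inhibition reaches the set limit but some replicate falls short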;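 further: 0% = DMSO neutral controls and 100% = 20 µM radicicol positive controls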
# Wnt act = Wnt/beta-catenin pathway activators, primary screen, cell-based, plate reader, single point; Wnt/beta-catenin reporter cell assay, activator; activation, % at 9.35 µM; hit rate 1.2% among 300,000; AID 743398, 2014; in the data active means activation above about 30%, passing the limit was not always enough; inconclusive means no clear call, values can overlap the other calls;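 further: 0% = neutral control wells and 100% = positive control wells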
# Glyco luc inh = increase of ERlucT glycosylation luciferase signal, primary screen, N-linked glycosylation inhibitor project, D54 ERlucT cells, luminescence, set 2; reporter increase, % at 12.5 µM; hit rate 0.23% among 360,000; D54 ERlucT glycosylation luciferase reporter, 24 h; percent of 100 nM tunicamycin response;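 active means mean luciferase reporter signal, scaled so untreated is 0 and the glycosylation-blocking control 100, at or above a set limit in every replicate; inconclusive means mean reaches the limit but not every replicate does; inactive means mean below the limit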;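 further: luciferase carries N-glycosylation sites so blocking glycosylation raises the light; 0% = median of neutral control wells and 100% = median of 100 nM tunicamycin wells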
# Vif imaging = HIV Vif self-association inhibitors, primary screen, imaging, HEK293T, single point | HEK293T cells, Vif self-association by quenched fluorescence, 24 h | inhibition, % at 7.49 µM | hit rate 0.35% among 340,000 | AID 602346, 2012; in the data active means inhibition above about 50%, passing the limit was not always enough; inconclusive means no clear call, values can overlap the other calls; inactive means below about 31%
# * hit, by the source's call; ? = inconclusive; nt = no result given; ! = a repeat was not active. The list is not random: actives were taken first. Their share in the collection is about 3%.
SMILES,esBAF inh,MITF TRPM1 HTS,PfHsp90 set2,Wnt act,Glyco luc inh,Vif imaging
Cc1nn(CCOc2ccccc2)c(=O)n1-c1c(F)cccc1F,?,nt,15,60*,0,3
CC(C)(C)n1ncc2c(=O)n(CC(=O)c3ccc(Cl)cc3)cnc21,74*,74,5,nt,-3,-4
COc1ccc(NC(=O)CSc2nc3ccccc3n2-c2ccccc2)c([N+](=O)[O-])c1,nt,-7,-16,-5,-6,-9
Cc1c(C(=O)O)sc(=S)n1-c1ccc(Cl)cc1,nt,-6,-24,nt,-6,-10
COc1ccc(OC)c(/C=C/C(=O)Nc2ccc(OC)nc2)c1,nt,14,16,0,0,-7
COc1ccc(-c2nc(N/N=C(\C)c3ccc(O)cc3)c3ccccc3n2)cc1,39,21,-44,28,-1,2
COc1ccc2cc(C(=O)Nc3ccccc3)sc(=O)c2c1OC,?,56,-1,6,2,1
O=C(Nc1ccn(Cc2ccccc2)n1)c1ccc2c(c1)OCO2,nt,72,9,16,0,2
CC(=O)Nc1ccc(NC(=O)CSc2cn(CC(=O)N3CCOCC3)c3ccccc23)cc1,-3,0,-5,0,2,8
COc1cc(N=Nc2ccc3ccccc3c2)ccc1O,-1,nt,110*,?,-1,3
O=C(CN(C1CCCCC1)S(=O)(=O)c1ccc(Br)cc1)NCc1ccncc1,nt,13,10,-1,-1,-1
CCCCN(CC)CCCNC(=O)Cn1nc(Cc2ccncc2)c2ccccc2c1=O,-7,-6,nt,nt,-1,13
O=C(Nc1nnc(SCc2ccc(F)cc2)s1)c1ccccn1,nt,-3,101*,1,0,-4
C[C@H](CO)N1C[C@H](C)[C@H](CN(C)C(=O)Nc2ccccc2)Oc2ccc(NS(=O)(=O)c3ccccc3)cc2CC1=O,-2,nt,nt,nt,nt,nt
Cc1ccc(-c2cc(NC(=O)CCl)n(-c3ccccc3)n2)cc1,2,8,-25,-6,21,nt
O=C(Nc1nc(-c2ccc(F)c(F)c2)cs1)C1=COCCO1,53*,62,nt,9,3,-6
CO/N=C(/COc1ccc(F)cc1)c1ccc(OC)cc1,3,-11,-1,0,-4,-1
Cc1ccsc1C(=O)OCC(=O)N1C(C)CCCC1C (stereo unspecified),79*,27,-2,11,-1,-13
NC(=O)CC(NC(=O)Cc1ccc(Cl)cc1)c1ccc(NC2CCCC2)c([N+](=O)[O-])c1 (stereo unspecified),-6,19,7,-1,49*,nt
CCN(CC)c1nc(C)nc2c1cnn2CCc1ccccc1,80*,89*,3,nt,0,35
CC(C)CNS(=O)(=O)c1ccc(C(=O)Nc2ccc3c(c2)OCCO3)cc1,91*,59,-5,nt,-3,-4
COc1ccccc1CNC(=O)CN(c1cccc([N+](=O)[O-])c1)S(C)(=O)=O,-1,-6,-3,-1,1,24
Cc1cccc(N2CCN(C(=O)CNC(=O)c3ccccc3)CC2)c1C,50*,nt,-5,8,0,2
O=[N+]([O-])c1cccc(/C=C/c2ccc3cccc(O)c3n2)c1,34,7,-1,-3,18,-3
COc1cc(/C=C2\C(=O)N(CCC#N)N=C2C)ccc1OCC(=O)Nc1ccccc1,nt,5,-25,65*,-5,8
SMILES,esBAF inh,MITF TRPM1 HTS,PfHsp90 set2,Wnt act,Glyco luc inh,Vif imaging
O=C(NC1CCCCC1)NC1CC2CCC(C1)N2Cc1nnnn1Cc1ccc2c(c1)OCO2 (stereo unspecified),8,-12,-12,-2,-3,-7
COc1ccccc1C(=O)Nc1cccc(NC(C)=O)c1,3,-8,nt,nt,0,-2
COc1ccc(CCNC(=O)COc2ccc(S(=O)(=O)NC(C)C)cc2)cc1OC,1,-2,-11,-2,0,3
COc1ccc(/C=C/C(=O)c2ccccc2)cc1Cn1nnc2ccccc21,nt,-6,-40,43*,10,-6
Cc1cnc(C(=O)Nc2ccc(C(C)C)cc2)cn1,nt,131*,1,39*,-1,9
CCOc1ccc(CN(C(=O)c2ccccn2)c2ccc(OC)c(Cl)c2)cc1,46*,21,5,3,1,3
COc1ccccc1N1CCN(C(=O)Nc2cccc(Cl)c2)CC1,13,27,4,-2,0,-2
Cc1ccc(S(=O)(=O)N2C[C@@H]3[C@H]4CC[C@H](C4)[C@@H]3[C@@H](C)[C@H]2C#N)cc1,4,-2,10,-1,-4,7
N/C(=N\OC(=O)Cc1ccccc1[N+](=O)[O-])c1cccc(Br)c1,3,-4,5,37*,4,-21
CSc1nnc(NC(=O)c2ccc(S(=O)(=O)N(C)C)cc2)s1,nt,5,21,40*,-10,0
COc1ccc2c3c(ccc2c1)C(=O)/C(=C/O)CC3,nt,43,107*,2,1,2
CN(/N=C/c1ccc(N(C)C)cc1)C1=NS(=O)(=O)c2ccccc21,2,-6,-27,-9,23,128*
O=C(NCCSc1ccccc1)c1ccccc1F,47*,nt,-24,-1,-7,-1
Cc1nc(SCc2ccc(OCCC(C)C)cc2)n[nH]1,45*,16,-24,16,-2,-10
COc1ccc(CC(=O)Nc2ccc3c(c2)OC2(CCCC2)O3)c(OC)c1,0,nt,nt,-3,-2,2
O=C(Nc1cccc(-c2csc(Nc3cccc(C(F)(F)F)c3)n2)c1)c1ccccc1,-3,-9,63,0,3,-3
c1ccc(CN=C2NN=C(c3ccccc3)CS2)cc1,46*,73,-13,8,-4,-2
O=c1[nH]c(-c2ccccc2)nnc1-c1ccccc1,25,32,20,32*,0,42
COc1cc(C=C2CCCC(=Cc3ccc(OCC4CO4)c(OC)c3)C2=O)ccc1OCC1CO1 (stereo unspecified),nt,nt,nt,-6,-7,62*
Cc1ccc(S(=O)(=O)NCC(=O)NC2CC2)cc1,-4,-11,-1,9,2,3
Nc1nc(CSc2n[nH]c(-c3ccccc3)n2)nc(Nc2ccccc2)n1,nt,16,-21,nt,2,-7
O=C1C=CC2(O[C@H](c3ccccc3)[C@@H](c3ccccc3)O2)[C@H](Sc2ccccc2O)C1,nt,-94,113*,-6,-20,26
O=C(c1ccco1)n1nc(-c2ccccc2)nc1NCc1ccco1,15,17,-47,nt,1,3
COc1ccc(OC)c(-c2cc(C(=O)NC3CCCC3)c3ccccc3n2)c1,-12,1,-10,2,-2,-10
O=C(NCCCN1CCOCC1)c1cc2c(s1)CSC2,-4,0,nt,nt,-1,-6
COC(=O)c1ccc(C23CC4(C2)[C@H](CN(C)[C@@H]4c2ccccc2)C3c2ccc(C(F)(F)F)cc2)cc1 (stereo partly specified),-14,-6,-3,-9,-4,3
O=C(Cn1cc(SCc2ccccc2Cl)c2ccccc21)N1CCOCC1,82*,28,-34,nt,-2,-8
CCCCOc1ccc(C(=O)Nc2ccc3c(c2)OCO3)cc1,42*,71,-22,35*,1,-3
Cc1cc(C)n(C(=O)CNc2ccc(C)c(C)c2)n1,63*,2,-18,nt,-1,1
O/N=C(/CCc1ccccc1)c1ccc2c(c1)OCCO2,46*,92*,-21,9,2,-1
